GLD-1 TGE inh – GLD-1-TGE RNA interaction inhibition (C. elegans); Q17339; purified GLD-1 + fluorescein TGE RNA, fluorescence polarization; inhibition, % at 5.96 µM; 320,000 compounds, 0.44% hits; AID 2280;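 active = percent inhibition above a per-plate cutoff, the plate mean of test compounds plus 3 SD, cut at about 30% in these data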;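 note: 0% = DMSO wells with GLD-1 and probe and 100% = wells lacking GLD-1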
MCL1-BIM inh – disrupts human MCL1 binding to BIM-BH3 peptide; Q07820; GST-MCL1 / FITC-Bim-BH3 fluorescence polarization; inhibition, % at 10.9 µM; 320,000 compounds, 0.68% hits;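 active = inhibition above the mean inhibition of all tested compounds plus 3 SD, set per campaign, cut at about 40% in these data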;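 note: 0% = DMSO wells and 100% = unlabeled Bim-BH3 peptide control; higher means more loss of mP so more displacement of Bim peptide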
Target sequence (Q07820 whole entry, looked up): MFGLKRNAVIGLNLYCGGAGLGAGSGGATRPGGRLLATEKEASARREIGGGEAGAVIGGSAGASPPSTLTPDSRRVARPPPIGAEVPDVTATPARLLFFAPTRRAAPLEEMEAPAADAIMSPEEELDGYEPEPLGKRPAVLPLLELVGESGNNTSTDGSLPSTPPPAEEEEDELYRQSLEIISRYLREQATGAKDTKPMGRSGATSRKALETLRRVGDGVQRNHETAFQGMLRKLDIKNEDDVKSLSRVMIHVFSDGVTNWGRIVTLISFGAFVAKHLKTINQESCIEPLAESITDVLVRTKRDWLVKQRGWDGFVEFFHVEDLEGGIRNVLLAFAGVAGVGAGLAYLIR
Mcl1 Bid PPI – Mcl-1/Bid interaction inhibition. Q07820. TR-FRET Mcl-1/Bid-Dy647 peptide binding, 1536-well. inhibition, % at 21.7 µM. 220,000 compounds, 0.97% hits. AID 1021;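 active = compounds that cut the binding signal by more than half at the single screening dose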;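 note: His-tagged Mcl-1 with europium anti-His antibody binding Bid BH3 peptide; 0% = Mcl-1 plus peptide wells and 100% = peptide-only wells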
Mcl-1 Bim block – inhibitors of Bim-Mcl-1 interaction, human; Q07820; Bead-based flow cytometry, Bim peptide-Mcl-1 binding; inhibition, % at 10 µM; 190,000 compounds, 0.1% hits; AID 1009; in the data active = inhibition above about 40%;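 note: 0% = no compound tracer wells and 100% = peptide blocker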
Mcl1 Noxa PPI – disrupts binding of human Mcl-1 to Noxa peptide. TR-FRET Mcl-1/Noxa peptide binding, 2 h. inhibition, % at 21.7 µM. AID 1022. 220,000 compounds, 1.5% hits. Q07820;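 active = compounds that cut the protein-peptide binding signal by more than 50% relative to plate controls in a single-dose test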;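 note: His-tagged Mcl-1 with rhodamine Noxa BH3 peptide and terbium anti-His antibody; 0% = Mcl-1 plus Noxa peptide wells and 100% = peptide-only wells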
Bcl-xL primary – blocks human Bcl-xL binding to Bim BH3 peptide. Q07817. GST-Bcl-xL / FITC-Bim BH3 peptide fluorescence polarization. 320,000 compounds, 0.7% hits. inhibition, % at 10.9 µM;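 active = inhibition above the mean of all tested compounds plus 3 SD, cutoff set per campaign, cut at about 30% in these data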;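 note: 0% = DMSO wells and 100% = unlabeled Bim-BH3 peptide competitor; inhibitors lower millipolarization by displacing the labeled peptide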
Target sequence (Q07817 whole entry, looked up): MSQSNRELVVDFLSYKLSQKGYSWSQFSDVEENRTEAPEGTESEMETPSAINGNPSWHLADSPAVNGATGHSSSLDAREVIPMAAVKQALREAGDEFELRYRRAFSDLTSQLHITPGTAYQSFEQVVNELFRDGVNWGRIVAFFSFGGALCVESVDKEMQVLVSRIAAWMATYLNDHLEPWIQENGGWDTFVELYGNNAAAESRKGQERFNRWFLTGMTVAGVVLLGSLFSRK
An asterisk follows results filed as active. The list is not random: actives were taken first. Their share in the collection is about 2.3%.

`CN(C)c1ccc(NC(=O)C2CCCN(S(=O)(=O)c3ccccc3)C2)cc1` (stereo not drawn) gave GLD-1 TGE inh 4, MCL1-BIM inh 19, Mcl1 Bid PPI -20, Mcl-1 Bim block -1, Mcl1 Noxa PPI 69* and Bcl-xL primary 7.
Screening CN1CCN(S(=O)(=O)c2ccc(NC(=S)NC(=O)c3ccc(Cl)cc3)cc2)CC1 returned Mcl1 Bid PPI 2, Mcl-1 Bim block -7 and Mcl1 Noxa PPI 84*.
Screening O=C(CNC(=O)Cc1ccccc1)N=Nc1c(O)[nH]c2ccccc12 returned GLD-1 TGE inh -3, MCL1-BIM inh -4 and Bcl-xL primary 4.
`N=c1oc2cc(O)ccc2cc1C(=O)Nc1nc2ccccc2s1` gave GLD-1 TGE inh -30, MCL1-BIM inh -24, Mcl1 Bid PPI 72*, Mcl-1 Bim block 0, Mcl1 Noxa PPI 100* and Bcl-xL primary 0.
For N#C/C(=C(/O)c1ccc(Cl)c([N+](=O)[O-])c1)c1nc2ccccc2[nH]1 the results were GLD-1 TGE inh 3, MCL1-BIM inh 7, Mcl1 Bid PPI 25, Mcl1 Noxa PPI 66* and Bcl-xL primary 3.
For O=C(O)COc1ccc(/C=N/NC(=O)c2ccc(-c3csc(Nc4ccc(Cl)cc4)n3)cc2)cc1 the results were Mcl1 Bid PPI 95* and Mcl1 Noxa PPI 88*.
Screening COc1cccc(/C=C/C(=O)OCC(=O)NCC2CCCCC2)c1OC returned GLD-1 TGE inh 2, MCL1-BIM inh -3 and Bcl-xL primary 4.
`COC1=C/C(=C/c2c(N)n3nc(-c4ccc(C)cc4)sc3nc2=O)C=CC1=O` gave Mcl1 Bid PPI 27, Mcl-1 Bim block 3 and Mcl1 Noxa PPI 84*.
`CCCOc1ccc(/C=c2\sc3nc(-c4ccco4)nn3c2=O)cc1OCC` gave GLD-1 TGE inh 3, MCL1-BIM inh 17, Mcl1 Bid PPI -12, Mcl-1 Bim block -4, Mcl1 Noxa PPI 12 and Bcl-xL primary 3.
For Cc1cc(OC(C)C(=O)NCC2CCC(C(=O)O)CC2)c2c(C)cc(=O)oc2c1 (stereo not drawn) the results were GLD-1 TGE inh -1, MCL1-BIM inh 2 and Bcl-xL primary 0.
Screening CCOC(=O)CC(=O)Nc1ccn[nH]1 returned GLD-1 TGE inh 3, MCL1-BIM inh -7, Mcl1 Bid PPI -1, Mcl1 Noxa PPI 55* and Bcl-xL primary 0.
`O=C(/C=C/c1cccs1)N1CCN(c2ccc(O)cc2)CC1` gave GLD-1 TGE inh 8, MCL1-BIM inh 12, Mcl1 Bid PPI -55, Mcl-1 Bim block 2, Mcl1 Noxa PPI 79* and Bcl-xL primary 19.
`CCOC(=O)CC1=CSC2=NS(=O)(=O)CCN12` gave GLD-1 TGE inh 1, MCL1-BIM inh 11, Mcl1 Bid PPI -3, Mcl-1 Bim block -4, Mcl1 Noxa PPI 74* and Bcl-xL primary 6.
For Cc1oc2cc(O)ccc2c(=O)c1-c1ccccc1 the results were GLD-1 TGE inh 5, MCL1-BIM inh 9, Mcl1 Bid PPI -12, Mcl-1 Bim block 0, Mcl1 Noxa PPI 6 and Bcl-xL primary 6.
Clc1ccc(-n2nnnc2-c2cnc(-c3ccncc3)nc2-c2cccs2)cc1 was read as GLD-1 TGE inh -8, MCL1-BIM inh 6, Mcl1 Bid PPI 7, Mcl-1 Bim block -3, Mcl1 Noxa PPI -2 and Bcl-xL primary 6.
`Cc1ccc(CNC(=O)COc2ccc(C)nc2[N+](=O)[O-])cc1` gave GLD-1 TGE inh -1, MCL1-BIM inh 4, Mcl1 Bid PPI 23, Mcl-1 Bim block -14, Mcl1 Noxa PPI 7 and Bcl-xL primary 6.
For O=C(O)c1cccc(-c2ccc(/C=c3/sc4nc5ccccc5n4c3=O)o2)c1 the results were GLD-1 TGE inh -28, MCL1-BIM inh 22, Mcl1 Bid PPI 33, Mcl1 Noxa PPI 89* and Bcl-xL primary -6.
For CC(C)OC(=O)c1cc2c(ccn2C)n1CC(=O)N(Cc1ccccc1)c1ccc(F)cc1 the results were GLD-1 TGE inh 25, MCL1-BIM inh 14, Mcl1 Bid PPI -29, Mcl-1 Bim block 0, Mcl1 Noxa PPI 10 and Bcl-xL primary 9.
For CCc1nnc(NS(=O)(=O)c2ccc(NC(=S)NC(=O)/C=C/c3ccc(OC)cc3)cc2)s1 the results were GLD-1 TGE inh 6, MCL1-BIM inh 4, Mcl1 Bid PPI -17, Mcl-1 Bim block 0, Mcl1 Noxa PPI 50 and Bcl-xL primary 3.
`Cn1c2c(c(=O)n(C)c1=O)C(NC(=O)C(C)(C)C)(C(F)(F)F)C(=O)N2` (stereo not drawn) gave GLD-1 TGE inh 13, MCL1-BIM inh 0, Mcl1 Bid PPI -3, Mcl-1 Bim block -1, Mcl1 Noxa PPI 2 and Bcl-xL primary 3.
For Cc1ccccc1C(=O)Nc1ccc(N2CCCC2)cc1 the results were GLD-1 TGE inh 6, MCL1-BIM inh 7, Mcl1 Bid PPI -56, Mcl-1 Bim block 1, Mcl1 Noxa PPI 33 and Bcl-xL primary 15.
`Cn1nnnc1SCC(=O)NC1CCCC1` gave GLD-1 TGE inh 21, MCL1-BIM inh -9 and Bcl-xL primary 0.
`CCCc1nc2oc3ccccc3c(=O)c2c(=O)n1-c1ccc(C)cc1` gave GLD-1 TGE inh -1, MCL1-BIM inh 0, Mcl1 Bid PPI 7, Mcl1 Noxa PPI 2 and Bcl-xL primary 4.
For COC(=O)c1ccccc1NC(=O)c1ccc(-c2ccc(Br)cc2)o1 the results were GLD-1 TGE inh -6, MCL1-BIM inh 6, Mcl1 Bid PPI -5, Mcl-1 Bim block -1, Mcl1 Noxa PPI 19 and Bcl-xL primary 2.
For OC(CNC1CCCCC1)COCCOc1ccc(Br)cc1 (stereo not drawn) the results were GLD-1 TGE inh -3, MCL1-BIM inh 5, Mcl1 Bid PPI -8, Mcl-1 Bim block 49*, Mcl1 Noxa PPI 21 and Bcl-xL primary 3.
Screening COc1cccc(-c2nc(NCCN3CCOCC3)c3ccccc3n2)c1O returned GLD-1 TGE inh 7, MCL1-BIM inh -1, Mcl1 Bid PPI -78, Mcl-1 Bim block 14, Mcl1 Noxa PPI 51* and Bcl-xL primary 4.
O=S(=O)(Nc1cccnc1)c1cccc(Cl)c1 was read as GLD-1 TGE inh 2, MCL1-BIM inh 8, Mcl1 Bid PPI -28, Mcl-1 Bim block -7, Mcl1 Noxa PPI -6 and Bcl-xL primary 5.
For Nc1c(C(=O)Nc2ccc(F)cc2)sc2nc(-c3ccco3)ccc12 the results were GLD-1 TGE inh -3, MCL1-BIM inh -9, Mcl1 Bid PPI 91*, Mcl-1 Bim block 11, Mcl1 Noxa PPI 98* and Bcl-xL primary 8.
Screening CN(C)c1ccc(N=c2sc3ccccc3n2C)cc1 returned GLD-1 TGE inh -3, MCL1-BIM inh 30, Mcl1 Bid PPI 33, Mcl-1 Bim block 1, Mcl1 Noxa PPI 101* and Bcl-xL primary 1.

Bioassay records (PubChem BioAssay)
